An excerpt weighted towards active compounds, which were near 3.4% of everything screened.
GPR151 ag = activators of human GPR151, primary screen, cell-based, PathHunter beta-arrestin, luminescence. G-protein coupled receptor 151 (Homo sapiens), Q8TDV0. PathHunter beta-arrestin GPR151 cells. activation, % at 11.2 µM. actives 1% (n = 650,000). AID 1508602, 2020; in the data active = activation above about 4.9%;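 note: 0% = median of compound wells and 100% = cells with positive control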
FBW7 activator = FBW7 E3 ligase activators, primary screen, biochemical, AlphaScreen, human. AID 1259310, 2017. normalized activity (activation), % at 26.1 µM. AlphaScreen FBW7–phospho-cyclin E peptide binding, activator screen. actives 0.13% (n = 650,000); in the data active = normalized activity above about 1.9%;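 note: purified mutant Fbw7 with reduced substrate affinity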
Target sequence (Q969H0 whole entry, looked up): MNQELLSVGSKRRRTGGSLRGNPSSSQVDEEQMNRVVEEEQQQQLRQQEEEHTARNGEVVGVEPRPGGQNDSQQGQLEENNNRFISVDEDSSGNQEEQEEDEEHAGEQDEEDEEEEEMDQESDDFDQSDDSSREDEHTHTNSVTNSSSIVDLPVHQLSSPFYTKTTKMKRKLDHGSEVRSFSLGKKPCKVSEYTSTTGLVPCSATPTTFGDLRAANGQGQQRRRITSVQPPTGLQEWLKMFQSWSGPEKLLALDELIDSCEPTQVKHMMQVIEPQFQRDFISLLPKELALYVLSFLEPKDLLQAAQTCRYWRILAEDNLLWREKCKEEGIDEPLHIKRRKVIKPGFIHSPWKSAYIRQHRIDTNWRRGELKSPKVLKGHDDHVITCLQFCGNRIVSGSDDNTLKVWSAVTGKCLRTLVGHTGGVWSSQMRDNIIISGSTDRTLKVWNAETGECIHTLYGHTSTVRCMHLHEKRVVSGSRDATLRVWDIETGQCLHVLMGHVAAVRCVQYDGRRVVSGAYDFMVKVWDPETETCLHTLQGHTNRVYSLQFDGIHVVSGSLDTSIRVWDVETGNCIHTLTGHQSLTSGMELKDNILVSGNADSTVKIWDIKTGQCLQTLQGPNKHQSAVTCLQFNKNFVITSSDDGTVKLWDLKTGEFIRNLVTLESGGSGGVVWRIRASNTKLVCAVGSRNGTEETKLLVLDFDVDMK
TEAD-YAP block = TEAD-YAP interaction inhibition, primary screen, TEAD-YAP interaction inhibitor project, luminescence, HEK-TIYL cells; actives 1.4% (n = 640,000); AID 1259422, 2018; TEAD-Gal4/YAP UAS-luciferase luminescence; inhibition, % at 9.12 µM; in the data active = inhibition above about 32%;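 note: 0% = median of test compound wells and 100% = reference inhibitor wells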
MITF inh = MITF inhibitors, primary screen, biochemical, AlphaScreen, human; inhibition, % at 2.6 µM; AID 1259374, 2018; AlphaScreen MITF homodimerization, bead proximity signal; Microphthalmia-associated transcription factor (Homo sapiens), O75030; actives 0.91% (n = 650,000); in the data active = inhibition above about 50%;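 note: 0% = vehicle wells with protein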
GPR151 confirm = GPR151 activators, triplicate retest, confirmation, cell-based, PathHunter beta-arrestin, luminescence | shares compounds with GPR151 ag | GPR151 PathHunter beta-arrestin cells, 90 min; % of EA-reagent control over plate median | activation, % at 11.2 µM | 6,700 tested, under 10 active | AID 1508609, 2020;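 active = mean percent activation across replicates above the confirmation screen cutoff of 4.91%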
GPR119 counter = GPR119 activators in beta-arrestin cells, counter-screen for GPR151 activator project, cell-based, PathHunter beta-arrestin, luminescence, triplicate; 90 min; 0 = compound-well median, 100 = enzyme-acceptor control; actives 0.3% (n = 6,700); shares compounds with GPR151 ag; activation, % at 11.2 µM; AID 1508611, 2020;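 active = mean percent activation in the counterscreen above 29.09%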;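 note: counterscreen on off-target GPR119 to flag nonselective hits from the GPR151 activator screen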
* = called active by the depositor; nt = no result shown.

SMILES	GPR151 ag	FBW7 activator	TEAD-YAP block	MITF inh	GPR151 confirm	GPR119 counter
CCOC(=O)CC1=CSC2=NC(C(F)(F)F)(C(F)(F)F)NC(=O)N12	5.6*	0	7	5	0	-2
CCC(=O)NC(c1cccc([N+](=O)[O-])c1)c1ccc2cccnc2c1O (centres undefined)	1	-1	4	17	nt	nt
O=C(Nc1ccccc1)N1CCC(n2cnc3cc(F)ccc32)CC1	0	0	21	-1	nt	nt
O=C(Nc1nnc(S(=O)(=O)N2CCCCC2)s1)c1ccc(Cl)cc1	5.6*	0	5	-5	0	-9
Cc1cc(C(=O)N=c2sc3cc4c(cc3n2C)OCCO4)n(C)n1	-2	0	-15	7	nt	nt
CCN(CC)CCN1C(=O)C(O)=C(C(=O)c2cc3ccccc3o2)C1c1ccc(C)o1 (centres undefined)	6.1*	0	-7	-20	0	-6
C=CCn1ccc2nc(N3CCOCC3)nc(N3CCOCC3)c21	0	0	-8	13	nt	nt
COc1ccc(Nc2nc(N)nc(CN3CCN(c4ccccn4)CC3)n2)cc1	0	0	-7	9	nt	nt
O=S(=O)(c1ccc(F)cc1)n1nc(C(F)(F)F)c2cnccc21	5.3*	0	6	2	0	2
COc1ccccc1C(=O)NCC(c1cccs1)N1CCc2ccccc2C1 (centres undefined)	0	0	-7	-6	nt	nt
O=C(NCc1cccc(C(F)(F)F)c1)c1cnc(NC2CCC(O)CC2)s1 (centres undefined)	5.1*	0	4	3	-1	2
CC(=O)Nc1ccc(-c2csc(Nc3cccc(O)c3)n2)cc1	-1	0	-27	11	nt	nt
O=C(O)c1c2c(nc3ccccc13)CCN(C(=O)c1cccc(C(F)(F)F)c1)C2	0	0	2	8	nt	nt
CC(Cl)C(=O)N(Cc1ccccc1)Cc1ccccc1 (centres undefined)	5.1*	0	8	-18	0	8
CCCCNC(=O)c1c(N)sc2c1CCCC2	1	0	8	3	nt	nt
CC(C)CCNC(=O)CC1Nc2c3ccccc3nc(=S)n2C1=O (centres undefined)	-1	0	2	-3	nt	nt
COC(=O)c1ccc(OCC2c3cc(OC)c(OC)cc3CCN2C(=O)c2cccc(OC)c2OC)cc1 (centres undefined)	5.3*	0	-13	0	1	1
Cc1noc(C)c1COC(=O)CCc1ccc(S(=O)(=O)N2CCCCC2)cc1	5.0*	0	5	6	0	-6
O=C1CCSc2c1cccc2C(=O)NCc1ccc2c(c1)OCO2	5.6*	0	26	3	1	1
COc1ccc(C(C)(C)C)cc1NC(=O)COC(=O)c1ccc([N+](=O)[O-])s1	-1	0	-2	24	nt	nt
CCc1ccccc1NC(=O)c1ccc(F)c(S(=O)(=O)N2CCCCC2C)c1 (centres undefined)	6.7*	0	-8	7	-1	-15
Oc1ccc(Nc2ncnc3ccc(I)cc23)cc1	8.2*	0	16	8	2	8
COc1ccc(CN2C[C@@H]3C[C@@H](c4ccccc4C)N4CCC[C@@]34C2=O)cc1	-2	0	-6	4	nt	nt
COc1ccccc1N1CCN(C(=O)c2cnn3c2NC(c2ccc(C)cc2)CC3C(F)(F)F)CC1 (centres undefined)	0	0	-1	-14	nt	nt
O=C(O)c1ccc(Cn2cnc3scc(-c4ccccc4)c3c2=O)cc1	5.2*	0	-1	0	0	7
SMILES	GPR151 ag	FBW7 activator	TEAD-YAP block	MITF inh	GPR151 confirm	GPR119 counter
Cc1cccc(NC2SC(=O)N(c3ccc(F)cc3)C2=O)c1 (centres undefined)	5.6*	0	-27	16	0	-12
CC(C)(C)NC(=O)NC(=O)COc1ccc([N+](=O)[O-])cc1	-1	0	-10	3	nt	nt
CCOC(=O)c1ccc(NC(=O)CNC(=O)c2ccccc2)cc1	15*	1	2	7	-2	-4
COc1cccc(C(=O)N2CCN(S(=O)(=O)c3ccc(NC(C)=O)cc3)CC2)c1OC	-2	0	6	-1	nt	nt
O=C(Nc1cccc(N2CCC(NCc3cccnc3)CC2)c1)C1CC1	5.5*	0	-9	0	1	19
O=C1/C(=c2\sc3nc4ccccc4n3c2=O)c2ccccc2N1Cc1ccccc1	7.2*	0	-9	0	0	-12
S=C(NCCN1CCOCC1)Nc1cccc2ccccc12	5.3*	0	-3	2	0	-10
COc1ccc(/C=N/Nc2nnc(C(C)(C)C)c(=O)[nH]2)cc1O	1	0	6	6	nt	nt
Cc1ccc(CNC(=O)CSc2nc3[nH]ncc3c(=O)n2-c2ccc(C)cc2)cc1	3	0	4	-4	nt	nt
CC(C)n1c(-c2cccs2)nc2c(NCc3cccc(C(F)(F)F)c3)ncnc21	3	0	1	-13	nt	nt
CC(=O)N1CCc2c(sc(NC(=O)Cc3ccccc3)c2C(N)=O)C1	5.3*	0	1	3	0	0
COc1ccc(-c2cc(C(F)(F)F)n3nc(C(=O)NCCc4ccccc4)cc3n2)cc1	13*	0	2	14	0	-3
CC(C)(C)NC(=O)C(c1ccccn1)N(Cc1ccccc1)C(=O)c1csnn1 (centres undefined)	4.9*	1	7	7	0	-3
COc1ccccc1NC(=O)C1C2C=CC(C3CC23)C1C(=O)O (centres undefined)	12*	0	6	15	0	1
COc1ccc(CCn2c(=O)[nH]c3cc(C(=O)NCc4ccco4)ccc3c2=O)cc1OC	6.1*	0	3	9	0	-4
O=C(c1ccccc1)N1c2ccccc2N=C(c2ccccc2)CC1c1ccccc1 (centres undefined)	-1	0	-24	0	nt	nt
CCc1ccc(C2C(C#N)=C(N)N(c3cc([N+](=O)[O-])ccc3C)C3=C2C(=O)CC(C)(C)C3)s1 (centres undefined)	1	0	-11	-5	nt	nt
Nc1cccc(-c2cncc(C(=O)NCc3nc4ccccc4[nH]3)c2)c1	1	0	4	16	nt	nt
CC(C)(C)/C(O)=C/c1nc2cccnc2[nH]c1=O	0	0	0	4	nt	nt
c1ccc(CN2CCC(Nc3nc(NCc4cccnc4)nc4c3ncn4-c3ccccc3)CC2)cc1	-1	0	-9	1	nt	nt
COc1ccc2o/c(=N\NC(=O)c3ccccc3Nc3ccccc3)c(C(N)=O)cc2c1	22*	0	13	-11	-1	-14
O=C1CCCN1CCCNc1nc(NCCCN2CCCC2=O)c2ncn(-c3ccccc3)c2n1	-1	0	-2	-8	nt	nt
COc1cccc(CC(=O)n2nc(N)c3cc4ccc(OC)cc4nc32)c1	0	0	8	4	nt	nt
